From PubChem BioAssay AID1159580 (chemical genetic matrix, 2015)
“And” between values parts separate entries of the source, which are not always exact repeats. Equal entries are not always repeated. Out of some 5,500 compounds screened, about 2,000 (36%) were called active. Another 18% or so got no clear call; they are omitted. Cut-off read from the data, not from the text of the source: active = normalized growth mostly below about 0.91 (no sharp cut-off); inconclusive = no clear call, values can overlap the other calls; inactive = mostly above about 0.92. This is one part of the list. A structure can be active in one record and inactive in another.

Assay: chemical genetic growth profiling, strain panel (AID 1159580);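 note: tested at 20 µM; growth read once vehicle control cultures reached saturation at 30 °C; 1 = growth at the plate median or of vehicle wells; lower values mean less growth of the strain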
Conditions: growth OD

Measured: normalized growth

CN1CCN(CCCN2c3ccccc3Sc3ccc(Cl)cc32)CC1
0.0843 (active) and 0.921 (inactive): S. cerevisiae deletion strains, locus YNL128W, strain TEP1, stronger effect = lower value
0.151 (active) and 1.03 (inactive): S. cerevisiae deletion strains, locus YMR307W, strain GAS1, stronger effect = lower value
active: S. cerevisiae deletion strains, locus YKL190W, strain CNB1, stronger effect = lower value 0.124 | S. cerevisiae deletion strains, locus YKR001C, strain vps1, stronger effect = lower value 0.0709 | S. cerevisiae deletion strains, locus YLL026W, stronger effect = lower value 0.898 | S. cerevisiae deletion strains, locus YLR027C, strain aat2, stronger effect = lower value 0.843 | S. cerevisiae deletion strains, locus YLR221C, strain rsa3, stronger effect = lower value 0.885 | S. cerevisiae deletion strains, locus YLR320W, strain mms22, stronger effect = lower value 0.866 | S. cerevisiae deletion strains, locus YLR330W, strain CHS5, stronger effect = lower value 0.892 | S. cerevisiae deletion strains, locus YLR342W, strain FKS1 (second series), stronger effect = lower value 0.405 | S. cerevisiae deletion strains, locus YLR342W, strain FKS1, stronger effect = lower value 0.523 | S. cerevisiae deletion strains, locus YLR418C, strain cdc73, stronger effect = lower value 0.25 | S. cerevisiae deletion strains, locus YML120C, strain ndi1, stronger effect = lower value 0.823 | S. cerevisiae deletion strains, locus YMR058W, strain fet3, stronger effect = lower value 0.742 | S. cerevisiae deletion strains, locus YMR125W, strain sto1, stronger effect = lower value 0.869 | S. cerevisiae deletion strains, locus YMR223W, strain ubp8, stronger effect = lower value 0.784 | S. cerevisiae deletion strains, locus YMR231W, strain pep5, stronger effect = lower value 0.0744 | S. cerevisiae deletion strains, locus YMR263W, strain SAP30, stronger effect = lower value 0.717 | S. cerevisiae deletion strains, locus YNL067W, strain RPL9B, stronger effect = lower value 0.724 | S. cerevisiae deletion strains, locus YNL209W, strain ssb2, stronger effect = lower value 0.652 | S. cerevisiae deletion strains, locus YNL233W, strain BNI4, stronger effect = lower value 0.635 | S. cerevisiae deletion strains, locus YNL307C, strain MCK1, stronger effect = lower value 0.777 | S. cerevisiae deletion strains, locus YNL322C, strain KRE1, stronger effect = lower value 0.0727 | S. cerevisiae deletion strains, locus YNR052C, strain pop2, stronger effect = lower value 0.732 | S. cerevisiae deletion strains, locus YOL006C, strain TOP1, stronger effect = lower value 0.427 | S. cerevisiae deletion strains, locus YOR001W, strain rrp6, stronger effect = lower value 0.864 | S. cerevisiae deletion strains, locus YOR070C, strain gyp1, stronger effect = lower value 0.347 | S. cerevisiae deletion strains, locus YOR083W, strain WHI5 (second series), stronger effect = lower value 0.652 | S. cerevisiae deletion strains, locus YOR083W, strain WHI5, stronger effect = lower value 0.669 | S. cerevisiae deletion strains, locus YOR106W, strain vam3, stronger effect = lower value 0.161 | S. cerevisiae deletion strains, locus YOR184W, strain ser1, stronger effect = lower value 0.248 | S. cerevisiae deletion strains, locus YOR265W, strain rbl2, stronger effect = lower value 0.91 | S. cerevisiae deletion strains, locus YOR270C, strain vph1, stronger effect = lower value 0.673 | S. cerevisiae deletion strains, locus YPL051W, strain arl3, stronger effect = lower value 0.778 | S. cerevisiae deletion strains, locus YPL241C, strain CIN2, stronger effect = lower value 0.484 | S. cerevisiae deletion strains, locus YPR163C, strain tif3, stronger effect = lower value 0.148 | S. cerevisiae deletion strains, strain wtn01, stronger effect = lower value 0.355 | S. cerevisiae strains, strain wild type, stronger effect = lower value 0.0575
0.512 (active) and 0.943 (inactive): S. cerevisiae deletion strains, locus YNL153C, strain GIM3, stronger effect = lower value
inactive: S. cerevisiae deletion strains, locus YKL009W, strain mrt4, stronger effect = lower value 0.936 | S. cerevisiae deletion strains, locus YKL068W, stronger effect = lower value 0.989 | S. cerevisiae deletion strains, locus YKL085W, strain MDH1 (second series), stronger effect = lower value 0.979 | S. cerevisiae deletion strains, locus YKL085W, strain MDH1, stronger effect = lower value 0.979 | S. cerevisiae deletion strains, locus YKL160W, strain elf1, stronger effect = lower value 0.974 | S. cerevisiae deletion strains, locus YKR026C, strain gcn3, stronger effect = lower value 0.976 | S. cerevisiae deletion strains, locus YKR091W, strain srl3, stronger effect = lower value 0.982 | S. cerevisiae deletion strains, locus YLL001W, strain dnm1, stronger effect = lower value 0.959 | S. cerevisiae deletion strains, locus YLL041C, strain sdh2, stronger effect = lower value 0.943 | S. cerevisiae deletion strains, locus YLR039C, strain RIC1, stronger effect = lower value 1.18 | S. cerevisiae deletion strains, locus YLR058C, strain SHM2, stronger effect = lower value 0.963 | S. cerevisiae deletion strains, locus YLR102C, strain apc9, stronger effect = lower value 1.01 | S. cerevisiae deletion strains, locus YLR113W, strain HOG1, stronger effect = lower value 0.966 | S. cerevisiae deletion strains, locus YLR258W, strain gsy2, stronger effect = lower value 0.943 | S. cerevisiae deletion strains, locus YLR262C, strain YPT6 (second series), stronger effect = lower value 1.06 | S. cerevisiae deletion strains, locus YLR262C, strain YPT6, stronger effect = lower value 0.689 | S. cerevisiae deletion strains, locus YLR268W, strain sec22, stronger effect = lower value 0.935 | S. cerevisiae deletion strains, locus YLR357W, strain rsc2, stronger effect = lower value 0.914 | S. cerevisiae deletion strains, locus YLR370C, strain arc18, stronger effect = lower value 0.953 | S. cerevisiae deletion strains, locus YLR371W, strain rom2, stronger effect = lower value 1.01 | S. cerevisiae deletion strains, locus YLR384C, strain iki3, stronger effect = lower value 0.987 | S. cerevisiae deletion strains, locus YML016C, strain PPZ1, stronger effect = lower value 0.986 | S. cerevisiae deletion strains, locus YML032C, strain rad52, stronger effect = lower value 0.909 | S. cerevisiae deletion strains, locus YML124C, strain tub3, stronger effect = lower value 0.997 | S. cerevisiae deletion strains, locus YMR078C, strain ctf18, stronger effect = lower value 1 | S. cerevisiae deletion strains, locus YMR129W, stronger effect = lower value 0.966 | S. cerevisiae deletion strains, locus YMR205C, strain PFK2, stronger effect = lower value 0.943 | S. cerevisiae deletion strains, locus YNL071W, strain lat1, stronger effect = lower value 0.918 | S. cerevisiae deletion strains, locus YNL175C, strain NOP13, stronger effect = lower value 0.983 | S. cerevisiae deletion strains, locus YNL183C, strain NPR1, stronger effect = lower value 0.987 | S. cerevisiae deletion strains, locus YNL197C, strain WHI3, stronger effect = lower value 0.975 | S. cerevisiae deletion strains, locus YNL224C, strain SQS1, stronger effect = lower value 1 | S. cerevisiae deletion strains, locus YNL248C, strain rpa49, stronger effect = lower value 0.913 | S. cerevisiae deletion strains, locus YNL250W, strain rad50, stronger effect = lower value 0.983 | S. cerevisiae deletion strains, locus YNL271C, strain bni1, stronger effect = lower value 0.994 | S. cerevisiae deletion strains, locus YNL298W, strain CLA4, stronger effect = lower value 0.937 | S. cerevisiae deletion strains, locus YNL322C, strain KRE1 (second series), stronger effect = lower value 0.995 | S. cerevisiae deletion strains, locus YNR049C, strain mso1, stronger effect = lower value 0.986 | S. cerevisiae deletion strains, locus YOL012C, strain htz1 0.226 | S. cerevisiae deletion strains, locus YOL147C, strain pex11, stronger effect = lower value 0.938 | S. cerevisiae deletion strains, locus YOR061W, strain CKA2, stronger effect = lower value 0.913 | S. cerevisiae deletion strains, locus YOR069W, strain VPS5, stronger effect = lower value 0.996 | S. cerevisiae deletion strains, locus YOR080W, strain dia2, stronger effect = lower value 1 | S. cerevisiae deletion strains, locus YOR136W, strain idh2, stronger effect = lower value 0.925 | S. cerevisiae deletion strains, locus YOR144C, strain elg1, stronger effect = lower value 1 | S. cerevisiae deletion strains, locus YOR231W, strain MKK1, stronger effect = lower value 0.968 | S. cerevisiae deletion strains, locus YOR290C, strain snf2, stronger effect = lower value 0.913 | S. cerevisiae deletion strains, locus YOR316C, strain cot1, stronger effect = lower value 1.01 | S. cerevisiae deletion strains, locus YPL078C, strain atp4, stronger effect = lower value 0.92 | S. cerevisiae deletion strains, locus YPL106C, strain sse1, stronger effect = lower value 0.999 | S. cerevisiae deletion strains, locus YPL240C, strain hsp82, stronger effect = lower value 0.983 | S. cerevisiae deletion strains, locus YPL256C, strain CLN2, stronger effect = lower value 0.978 | S. cerevisiae deletion strains, locus YPR119W, strain clb2, stronger effect = lower value 1.01 | S. cerevisiae deletion strains, locus YPR141C, strain kar3, stronger effect = lower value 0.999 | S. cerevisiae deletion strains, locus YPR167C, strain met16, stronger effect = lower value 0.979
0.101 (active) and 1.03 (inactive): S. cerevisiae deletion strains, locus YPL055C, strain LGE1, stronger effect = lower value
